# Test results published in PubChem BioAssay AID1024 (Sanford-Burnham Center for Chemical Genomics, 2008).
# The whole screen tested about 96,000 compounds, of which about 1,400 (1.5%) were called active. Many of the other results were omitted from the sample, so actives are more common in it than they were. Unmarked numbers belong to inactive results.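 The calls were made as follows: active = activation factor of 2 or more for CYP2C9 at a 5 µM dose; inactive = the rest.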
# Target: Cytochrome P450 2C9 (Homo sapiens) (UniProt P11712)
# Sequence (P11712 whole entry, looked up): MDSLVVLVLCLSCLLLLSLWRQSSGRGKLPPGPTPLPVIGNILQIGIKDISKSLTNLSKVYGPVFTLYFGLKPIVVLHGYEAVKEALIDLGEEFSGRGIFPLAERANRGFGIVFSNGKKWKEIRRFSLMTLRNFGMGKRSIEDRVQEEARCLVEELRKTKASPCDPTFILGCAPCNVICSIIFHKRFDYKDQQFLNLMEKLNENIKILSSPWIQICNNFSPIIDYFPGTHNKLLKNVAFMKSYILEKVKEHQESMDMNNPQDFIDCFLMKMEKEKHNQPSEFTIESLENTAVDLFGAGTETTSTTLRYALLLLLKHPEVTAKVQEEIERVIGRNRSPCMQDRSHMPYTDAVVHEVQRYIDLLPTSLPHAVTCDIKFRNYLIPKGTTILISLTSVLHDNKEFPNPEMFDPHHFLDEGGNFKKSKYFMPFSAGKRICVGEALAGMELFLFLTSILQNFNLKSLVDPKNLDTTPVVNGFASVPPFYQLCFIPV
# Assay: human CYP2C9 activators, primary screen, biochemical, luminescence (AID 1024);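 also: 0 = sulfaphenazole-blocked wells and 1 = vehicle-only wells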
# Details: recombinant CYP2C9, luciferin-H conversion, at 5 µM, hits give high values, factor 1 = untreated enzyme, 0 = blocked
row,Structure (SMILES),activation factor
1,O=[N+]([O-])c1ccc(NCCCN2CCOCC2)c(Cl)c1,0.9
2,COc1ccc(-c2csc3nc(-c4ccccc4F)oc(=O)c23)cc1OC,1
3,O=C(CSCc1ccccc1)N1CCc2ccccc21,1.1
4,Cc1ccc(C(=O)N/C(=C/c2ccco2)C(=O)NCCc2c[nH]c3ccccc23)cc1C,0.5
5,COc1ccc(Cl)cc1C(=O)NCc1cn(C)nc1C,1
6,Cc1cc(C)c2c3c(sc2n1)C(c1ccccc1)C(C#N)=C(N)O3 (configuration not stated),0.9
7,O=C1c2ccccc2C(=O)N1CCCc1nc(-c2ccccc2)no1,0.8
8,O=C(CN1CCOCC1)Nc1cc(Cl)ccc1Cl,2.4 (active)
9,CCN(c1ccccc1)S(=O)(=O)c1cccc(C(=O)O)c1,0.7
10,COC(=O)c1ccc(NC(=O)c2ccco2)cc1,0.8
11,CC1(C)CC(=O)C2=C(C1)N=C1SCCC(=O)N1C2c1ccc(C(F)(F)F)cc1 (configuration not stated),1.2
12,CCOc1cc(C)c(Cl)cc1S(=O)(=O)n1nnc2ccccc21,0.6
13,O=C1c2ccccc2C(=O)N1Cc1cc(-c2ccccc2Cl)no1,2.3 (active)
14,CCN(c1ccccc1)S(=O)(=O)c1ccc(NC(=O)C(C)(C)C)cc1,0.7
15,O=C(c1cc(-c2ccc(O)cc2)on1)N1CCCc2ccccc21,0.4
16,CCN1CCN(c2ccc([N+](=O)[O-])cc2C(=O)c2ccc(Cl)cc2)CC1,1.6
17,CCCCNCc1ccc(SC)cc1,1
18,COc1ccccc1NC(=O)/C=C/C(N)=O,1.2
19,CCN(CC)c1ccc(/C=N/Nc2nc(C)cc(=O)[nH]2)cc1,1.2
20,O=C(NCc1ccc2c(c1)OCO2)C1CCCN(S(=O)(=O)c2cccs2)C1 (configuration not stated),0.1
21,CCN1CCN(C(=O)/C=C\C(=O)O)CC1,1
22,CCN(CC)Cc1csc2ccc(Br)cc12,1.1
23,CSc1ccccc1NC(=O)c1cc(C2CC2)on1,2.4 (active)
24,CC(=O)Nc1ccc(S(=O)(=O)N2CCCC2C(=O)O)cc1 (configuration not stated),1.1
25,Clc1ccc(Cl)c(Oc2ccc(Oc3nc(Cl)ccc3Cl)cc2)n1,2 (active)
26,Cc1ccc(C(=O)OC2=CC(=O)CC(C)(C)C2)cc1,0.7
27,COc1ccc(S(=O)(=O)N2CCCCC2)cc1Br,2.1 (active)
